Results taken from PubChem BioAssay (NCI).
About 83,000 compounds went through this panel and 20% of them were active in at least one assay; those are over-represented in the sample as a whole.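 A percent growth of 40 corresponds to 60% growth inhibition; 0 means no net growth; -100 means all cells died. Active threshold: below 10.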 Values without a mark were called inactive. Active and inactive are the calls of the source.

Tests used:
Assay in all cases: NCI-60 one-dose screen, 48 h (100 = growth as untreated, 0 = no growth, -100 = all killed)
Settings in all cases: 10 µM unless noted
[1] = test system: NCI-H23 lung
[2] = test system: NCI-H226 lung
[3] = test system: NCI-H322M lung
[4] = test system: HOP-62 NSCLC
[5] = test system: NCI-H460 lung
[6] = test system: HOP-92 NSCLC
[7] = test system: NCI-H522 lung
[8] = test system: A549/ATCC NSCLC
[9] = test system: 786-0 renal
[10] = test system: COLO 205 colon
[11] = test system: DU-145 prostate
[12] = test system: K-562 leukemia
[13] = test system: MALME-3M melanoma
[14] = test system: MDA-MB-231 breast
[15] = test system: RXF 393 renal
[16] = test system: SF-268 CNS
[17] = test system: SF-295 CNS
[18] = test system: SF-539 CNS
[19] = test system: UACC-257 melanoma
[20] = test system: M14 melanoma

Row | Compound | growth [1] | growth [2] | growth [3] | growth [4] | growth [5] | growth [6] | growth [7] | growth [8] | growth [9] | growth [10] | growth [11] | growth [12] | growth [13] | growth [14] | growth [15] | growth [16] | growth [17] | growth [18] | growth [19] | growth [20]
1 | Cc1cnc(N)nc1OCCNC(=O)c1cccc(-c2ccc(S(=O)(=O)Nc3ccc4c(c3)N(C(=O)C3CC3)CCC4)cc2)c1 | 72.4% | 72% | 87.5% | 79.8% | 75.4% | 41% | 70.1% | 79.7% | 82.3% | 99.1% | 90.2% | 58.8% | 120% | 89.5% | 88.3% | 74.5% | 77.9% | 92% | 84.1% | 80.1%
2 | Cc1ccc2c(c1)C(C)Cc1c(Cl)ncnc1N2C (stereo not given) | 20.7% | -7.14% (active) | 32.3% | 17.5% | 30.6% | 28.9% | 69% | 16.4% | 1.48% (active) | -56.1% (active) | 79.8% | 30.9% | 14.6% | -31.9% (active) | 4.04% (active) | 22.6% | 18.4% | 29% | 20.1% | 15.1%
3 | CCCc1cc2cc(-n3nc(C)c4c3CC(C)(C)CC4=O)cc(NC3CCSCC3)c2c(=O)[nH]1 | 36.8% | 90.2% | 63.4% | 45.9% | 66.5% | 93.2% | 47.7% | 49.1% | 66.8% | 41.9% | 42.9% | 19% | 64.6% | 55.6% | 33.7% | 81.2% | 62.2% | 75.4% | 84.6% | 56.6%
4 | COc1ccc(N(c2nc(-c3ccc([N+](=O)[O-])cc3)cs2)C(C)C)cc1 | 65% | 76.3% | 83.1% | 84.8% | 84.1% | 74.3% | 67.8% | 85.3% | 88.4% | 108% | 86.1% | 55.1% | 94.6% | 73.9% | 102% | 83.5% | 89.8% | 88.7% | 80.5% | 89.9%
5 | Cc1ccc2c(c1)/C(=N\N=C/c1cn(C(C)C)c3ccccc13)C(=O)N2 | 61.7% | 56.1% | 61.1% | 49% | 40.5% | 71.8% | 14.4% | 60.8% | 93% | -29.8% (active) | 72.2% | 22.1% | 16.2% | 50.5% | 22.5% | 66.4% | 68.2% | 58.6% | 59.5% | 54%
6 | CCc1ccc(C2=C/C(=C/c3ccccc3)C(=O)N2CCc2ccc(S(N)(=O)=O)cc2)cc1 | 101% | 99.2% | 94.5% | 96.9% | 100% | 99.2% | 100% | 108% | 98.6% | 120% | 115% | 97.6% | 94.3% | 100% | 99.3% | 94% | 101% | 96.3% | 106% | 99.4%
7 | Cc1ccc(-c2cc(-c3ccc(C)cc3)nc(N3CCN(CCNc4ccnc5cc(Cl)ccc45)CC3)n2)cc1 | 41.7% | 18% | 55.7% | 41.6% | 6.78% (active) | -12.7% (active) | 59.6% | 59.1% | -38.8% (active) | 10.9% | 21.5% | 27.7% | -45.9% (active) | 18.6% | -14.5% (active) | 28.2% | 94.9% | 7.85% (active) | 40.8% | -2.46% (active)
8 | N#C/C(C(=O)c1ccccc1)=C1/C(=O)Nc2ccc(F)cc21 | 98.4% | 95.4% | 108% | 84.8% | 106% | 115% | 96.6% | 105% | 101% | 119% | 110% | 110% | 104% | 92.2% | 127% | 101% | 102% | 96.9% | 103% | 104%
9 | CC(=O)OC[C@]12CC[C@@H](C(=O)CBr)[C@@H]1[C@H]1CC[C@@H]3[C@@]4(C)CCCNC(C)(C)[C@@H]4CC[C@@]3(C)[C@]1(C)CC2 | -64.3% [100 µM] (active) | -20.3% [100 µM] (active) | -100% [100 µM] (active) | -86.8% [100 µM] (active) | -66.7% [100 µM] (active) | -76.7% [100 µM] (active) | -81.4% [100 µM] (active) | -69.7% [100 µM] (active) | -74.3% [100 µM] (active) | -59.3% [100 µM] (active) | -94.7% [100 µM] (active) | 5.86% [100 µM] (active) | -75.7% [100 µM] (active) | -71.8% [100 µM] (active) | -81.9% [100 µM] (active) | -65.5% [100 µM] (active) | -85.4% [100 µM] (active) | -81.4% [100 µM] (active) | -76.6% [100 µM] (active) | -48.5% [100 µM] (active)
10 | O=C(N[C@@H]1CCCc2ccccc21)[C@H](CCC(=O)N1CCN(C2CCCCC2)CC1)N1C(=O)[C@@H](N2C(=O)OC[C@@H]2c2ccccc2)[C@H]1/C=C/c1ccccc1 | 57.7% | 64.4% | 34.6% | 61.3% | 29.4% | 2.75% (active) | 52.3% | 28% | 42.1% | 34.4% | 57.9% | 14.6% | -41.1% (active) | 16.4% | 23% | 15.8% | 30.3% | 4.65% (active) | 10.7% | 14.2%
11 | COc1cc2c(cc1OCCCN1CCN(CCCOc3cc4c(cc3OC)C(=O)N3C[C@H](F)C[C@H]3C=N4)CC1)N=C[C@@H]1C[C@@H](F)CN1C2=O | 10.5% | 17.2% | -23.6% (active) | 27.6% | 1.24% (active) | -6.06% (active) | -48.8% (active) | 6.52% (active) | 12.4% | -47.1% (active) | -19.9% (active) | 2.13% (active) | -75.7% (active) | 18.8% | -52.1% (active) | 9.5% (active) | 13.8% | -68.4% (active) | 20.8% | -7.96% (active)
12 | O=C1Cc2c(sc3c(F)cccc23)C(c2ccccc2[N+](=O)[O-])N1 (stereo not given) | 98.6% | 79.3% | 99% | 91.5% | 76.9% | 92.2% | 102% | 106% | 110% | 113% | 107% | 97.1% | 94.5% | 84.9% | 125% | 93.8% | 101% | 89.4% | 120% | 101%
13 | CN(C)CCCNc1nc(-c2cccc(C(Cl)(Cl)Cl)c2)nc(C(Cl)(Cl)Cl)n1 | 101% | 109% | 93.7% | 111% | 108% | 53% | 94.9% | 105% | 99% | 119% | 112% | 88.2% | 88.9% | 95.8% | 109% | 106% | 94.1% | 110% | 119% | 102%
14 | CCc1ccc(-c2ccc(COc3ccc(CC4SC(=O)NC4=O)cc3)cc2)cc1 (stereo not given) | 52.2% | 84.5% | 89.8% | 84.5% | 79.3% | 60.7% | 45.5% | 64.8% | 78.1% | 99.9% | 88.8% | 34.8% | 67.3% | 77.3% | 102% | 76.7% | 75.8% | 77% | 86.3% | 79.6%
15 | Cn1cc(-c2nnc(-c3cn(C)c4ncc(Br)cc34)o2)c2ccccc21 | 90.4% | 93% | 97.7% | 82.5% | 98.2% | 77.1% | 57.3% | 87.4% | 105% | 76% | 103% | 49.1% | 75.2% | 75.3% | 70.8% | 89.1% | 89.3% | 92.1% | 98.5% | 96.4%
16 | CCCCCCSc1ncnc2nc[nH]c12 | 92.4% | 85.5% | 99.9% | 95.6% | 94.5% | 68.3% | 86.3% | 96.1% | 89.7% | 95.2% | 95% | 70.7% | 102% | 96.8% | 78.1% | 96.3% | 88.8% | 87.4% | 91.4% | 97%
